Reference: PubChem BioAssay (NCI)
Compounds without any hit were thinned out: in the full panel of roughly 83,000, 20% have a hit.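 The test compound was applied at a single concentration to cells in 96-well plates for 48 hours, and percent growth was recorded.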 Unmarked numbers belong to inactive results. Active and inactive are the calls of the source. Rule for the calls: active = growth percent below 10; inactive = the rest.

Columns and labels:
Assay in all cases: NCI-60 one-dose screen, 48 h (100 = growth as untreated, 0 = no growth, -100 = all killed)
[1] = tested on: SK-MEL-2 melanoma; conditions: 10 µM unless noted
[2] = tested on: EKVX NSCLC; conditions: 10 µM unless noted
[3] = tested on: SN12C renal; conditions: 10 µM unless noted
[4] = tested on: TK-10 renal; conditions: 10 µM unless noted
[5] = tested on: ACHN renal; conditions: 10 µM unless noted
[6] = tested on: CAKI-1 renal; conditions: 10 µM unless noted
[7] = tested on: CCRF-CEM leukemia; conditions: 10 µM unless noted
[8] = tested on: MOLT-4 leukemia; conditions: 10 µM unless noted
[9] = tested on: SR leukemia; conditions: 10 µM unless noted
[10] = tested on: RPMI-8226 leukemia; conditions: 10 µM
[11] = tested on: OVCAR-8 ovarian; conditions: 10 µM unless noted
[12] = tested on: OVCAR-5 ovarian; conditions: 10 µM unless noted
[13] = tested on: SK-OV-3 ovarian; conditions: 10 µM
[14] = tested on: OVCAR-3 ovarian; conditions: 10 µM unless noted
[15] = tested on: HS 578T breast; conditions: 10 µM unless noted
[16] = tested on: A498 renal; conditions: 10 µM unless noted
[17] = tested on: OVCAR-4 ovarian; conditions: 10 µM unless noted
[18] = tested on: IGROV1 ovarian; conditions: 10 µM unless noted
[19] = tested on: NCI/ADR-RES ovarian; conditions: 10 µM unless noted
[20] = tested on: UO-31 renal; conditions: 10 µM unless noted

SMILES | growth [1] | growth [2] | growth [3] | growth [4] | growth [5] | growth [6] | growth [7] | growth [8] | growth [9] | growth [10] | growth [11] | growth [12] | growth [13] | growth [14] | growth [15] | growth [16] | growth [17] | growth [18] | growth [19] | growth [20]
CCOc1ccc(/C=N\N2CCCCCC2)cc1OCC | 103% | 76.8% | 82.7% | 97.7% | 88.7% | 90.8% | 102% | 106% | 89.6% | 83.4% | 101% | 95% | 91.6% | 104% | 120% |  |  |  |  | 
c1ccc2cc(Cn3c(-c4ccc5ccccc5c4)[n+](Cc4ccc5ccccc5c4)c4ccccc43)ccc2c1 | -67.7% (active) | -11.7% (active) | -88.2% (active) |  | -51.5% (active) | -67.3% (active) | -4.24% (active) | -35.4% (active) | -27.8% (active) |  | -62.9% (active) | -12.2% (active) |  | -96% (active) | -58.9% (active) | -64% (active) | -17.2% (active) | -74% (active) | 31.2% | 
CCOc1ccc(-c2cnnn2-c2nonc2-n2cccc2)cc1 | 18.3% | 60.9% | 40.1% | 45.3% | 47.3% | 46.4% |  | 8.83% (active) | 1.35% (active) | 12.5% | 25.9% | 41.1% | -1.75% (active) | -37.1% (active) |  | 18.7% | 39.6% | 36.5% | -5.39% (active) | 
CSc1nnc(-c2sc3nnc(-c4ccccc4)c(-c4ccccc4)c3c2O)o1 | 102% | 77.5% | 75.7% | 100% | 83.6% | 43.5% | 47.4% | 61.8% |  | 67.2% | 85.8% | 101% | 85.5% |  | 98.4% |  |  |  |  | 
C=C(C)CCCC(C)CC#N (stereo not drawn) | 97.4% |  | 103% | 99% | 103% | 98.5% | 96.1% | 101% | 90.8% | 102% | 106% | 103% | 103% | 99.8% | 110% | 103% | 105% | 107% | 107% | 83.6%
COc1ccc(-c2nc3sc(C)nn3c2-c2nc3cc(C)c(C)cc3[nH]2)cc1 | 104% |  | 87.5% | 118% | 89.7% | 89.8% | 85.9% | 78.1% | 76.6% | 83.3% | 89.6% | 103% | 99.5% | 104% |  | 102% | 94.1% | 98.4% | 86.6% | 85.9%
Cc1nc2cc(Nc3nc(N4CCCCC4)nc(N4CCOCC4)n3)ccc2n1Cc1ccccc1 | 19% |  | 52.2% | -32.9% (active) | -41.4% (active) | 63.3% | 62.2% | 36.4% | 25.2% | 17.7% | 27.6% | 55.8% | 39.8% | -3.53% (active) | 34.6% | 38.8% | -63.9% (active) | 47% | 27% | 1.61% (active)
Cc1ccc(S(=O)(=O)N2C/C(=C\c3cc(F)cc(F)c3)C(=O)/C(=C/c3cc(F)cc(F)c3)C2)cc1 | -25.9% (active) |  | -73.9% (active) | 8.08% (active) | -91.4% (active) | -7.75% (active) | -9.43% (active) | -5.52% (active) | 3.56% (active) | -15.1% (active) | -29% (active) | -30.6% (active) | 14.9% | -82.9% (active) | 11.3% | -25.7% (active) | -31.4% (active) | -58.6% (active) | 7.23% (active) | -90.5% (active)
CCCC1=NNC(=O)C1 | 106% |  | 101% | 97.2% | 103% | 94.8% | 100% | 97.2% | 103% | 100% | 102% | 103% | 104% | 120% | 110% | 109% | 106% | 103% | 115% | 82.8%
Cn1c(=O)c(S(=O)(=O)c2ccccc2)cc2ccc3c(cnn3-c3ccc(Cl)cc3)c21 | 87.2% |  | 86.6% | 81.5% | 58.2% | 82.8% | 95.8% | 94.8% | 79% | 75.9% | 60.9% | 94.3% | 69.7% | 94.5% | 69.3% | 53.5% | 39.1% | 96% | 81.5% | 52.2%
COc1cc(C2=NN(c3ccc(S(N)(=O)=O)cc3)C(c3ccc(Cl)cc3)C2)cc(OC)c1OC (stereo not drawn) | 66.9% |  | 51% | 45.9% | 46.5% | 53.3% | 20.7% | 16.6% | 17.5% | -5.03% (active) | 40% | 77.5% | 77.9% | 47.1% | 58.4% | 35.4% |  | 60.9% | 37.5% | 23.2%
COc1ccc(S(=O)(=O)ON=C2C=C(C)C(=O)C(C)=C2)cc1 | 82.5% |  | 113% | 109% | 46% | 61.6% | 26.9% | 42% | 31.8% | 35.1% | 93.1% | 103% | 66.9% | 68.5% | 101% | 98.4% | 55.4% | 95% | 98.5% | 80.4%
COc1ccc(/C=C2\CN(Cc3cn(CCCNc4ccnc5cc(Cl)ccc45)nn3)C/C(=C\c3ccc(OC)cc3)C2=O)cc1 | 90.4% |  | 67% | 94.9% | 79.6% | 92.6% | 1.02% (active) | 32.2% | -6.55% (active) | 18% | 1.09% (active) | 120% | 70.7% | 68.7% | 81.5% | 52.9% | 55.1% | 65% | 50.7% | 54.7%
O=C1CC2c3cc(-c4cc5ccccc5o4)ccc3CCN2C(=O)N1c1ccccc1 (stereo not drawn) | 83% |  | 89.3% | 78.5% | 99.6% | 80.8% | 68.2% | 64.1% | 57.6% | 68.1% | 88.4% | 97.9% | 80% | 99.3% | 107% | 82% | 84.7% | 84.6% | 81.4% | 58.8%
COc1ccc(OC)c2ncccc12 | 87.5% |  | 101% | 108% | 94.7% | 95.7% | 92.4% | 93.1% | 99% | 94.9% | 103% | 107% | 96.7% | 110% | 107% | 101% | 102% | 106% | 100% | 64.4%
CCN(C(=O)c1ccc2c3c(cccc13)C=C2)c1ccccc1 | 84.9% |  | 94.7% | 110% | 100% | 88.7% | 104% | 88.6% | 83.4% | 96.7% | 91.2% | 90.5% | 96% |  | 120% | 90.2% | 106% | 102% | 93.2% | 82.9%
CCOC(=O)c1c(Cl)c2c(n1Cc1ccc(OC)cc1)-c1oncc1CCC2 | 103% |  | 57.6% | 84.8% | 73.9% | 56.1% | 62.2% | 72.1% | 23.7% | 52.4% | 81.5% | 90.1% | 105% | 102% | 67.4% | 65.5% |  | 84.4% | 80.6% | 66.2%
CN([N-]C(=O)CC(=O)[N-]N(C)C(=S)c1ccccc1)C(=S)c1ccccc1.[Cu+2] | -90.2% (active) |  | -97.9% (active) | -99.1% (active) | -50.6% (active) | -94.7% (active) | -19.7% (active) | -36.2% (active) | -17.7% (active) | -13.7% (active) | -39.1% (active) | -53.4% (active) | -99.1% (active) | -85.7% (active) | -12.3% (active) | -93.9% (active) | -98.4% (active) | -93.2% (active) | -3.82% (active) | -97.5% (active)
